The source made the active and inactive calls. Rule for the calls: active = hit-call score of the fitted dose curve at least 0.9, where 1 is the maximum; inactive = score below 0.9.
Assay: ATG_TAL_CIS: Attagene CIS-FACTORIAL HepG2 Assay for human TAL Basal Promoter (AID 2282966)
Conditions: HepG2 Attagene cis-factorial TAL promoter reporter; actives raise or lower the signal
Description: ATG_CIS is a cell-based, multiplexed-readout assay that uses HepG2, a human liver cell line, with measurements taken at 24 hours after chemical dosing in a 24-well plate.ATG_TAL_CIS is one of 52 assay component(s) measured or calculated from the ATG_CIS assay. It is designed to make measurements of mRNA induction, a form of inducible reporter, as detected with fluorescence intensity signals by Reverse transcription polymerase chain reaction (RT-PCR) and Capillary electrophoresis technology.Data from the assay component ATG_TAL_CIS was analyzed into 1 assay endpoint. This assay endpoint, ATG_TAL_CIS, was analyzed with bidirectional fitting relative to DMSO as the negative control and baseline of activity. Using a type of inducible reporter, measures of mRNA for gain or loss-of-signal activity can be used to understand the background control at the transcription factor-level as they relate to the gene . Furthermore, this assay endpoint can be referred to as a secondary readout, because this assay has produced multiple assay endpoints where this one serves a background control function. To generalize the intended target to other relatable targets, this assay endpoint is annotated to the background measurement intended target family, where the subfamily is internal marker.
Human liver HepG2 cells are transiently transfected with multiple reporter transcription units (MRTUs) in 6-well plates using FuGene 6 reagent (Roche; 3 ml FuGene/1 mg DNA). The MRTU constructs are regulated by a cis-regulating element (promoter). […] A major difference between the CIS and TRANS system is that in CIS activities of endogenous TFs are measured, whereas the TRANS assay evaluates changes in activities of exogenous, chimeric NR-Gal4 proteins. […] At the end of 24 hour incubation, total RNA was isolated using TriZol reagent (Invitrogen). The isolated RNA is then reverse-transcribed using oligo(dT) primer and Mo-MLV reverse transcriptase (Invitrogen) with DNAse I (Ambion) treatment for 30 min. The one-tenth of the produced cDNA was amplified by PCR using Taq DNA polymerase (Invitrogen) and two reporter sequence-specific primers. The PCR products were fluorescently labeled by primer extension with 6-arboxyfluorescein (6-FAM) 5'-labeled reporter sequence-specific primer (2 min at 95 C, 20 s at 68 C and 10 min at 72 C) and these products were digested with 5U of HpaI (New England Biolabs) for 2h at 37 C. The fragments were purified using Qiaquick PCR columns (Qiagen), analyzed on an ABI 3130xL genetic analyzer (Applied Biosystems) with peak positions identified by using a set of X-rhodamine (ROX)-labeled MapMarker1000 molecular weight standards (BioVentures). The raw capillary electrophoresis data was processed using Attagraph software (Attagene).

outcome, inactive:
CCCCCCCOC(=O)CCC
CCCCCCCC/C=C\CCCCCCCC(=O)OCCO
CCC(C)OC(=O)c1ccc(O)cc1 (stereo not given)
CCC(C)(C)C1CCCCC1OC(C)=O (stereo not given)
CC(C)(C)c1ccc(N)cc1
COC(=O)c1sccc1S(N)(=O)=O
O=C1CC2CC1C1CCCC21 (stereo not given)
C[Si](C)O[Si](C)(C)O[Si](C)(C)O[Si](C)C
CC(C)=CCC[C@H](C)CCO
CC[C@H]1OC(=O)[C@H](C)[C@@H](O[C@H]2C[C@@](C)(OC)[C@@H](O)[C@H](C)O2)[C@H](C)[C@@H](O[C@@H]2O[C@H](C)C[C@H](N(C)C)[C@H]2O)[C@](C)(O)C[C@@H](C)C(=NOCOCCOC)[C@H](C)[C@@H](O)[C@]1(C)O
Cc1ccc([N+](=O)[O-])cc1S(=O)(=O)O
CC(=O)OC(C)C
CC(C)(C)c1n[nH]c(=O)n(N)c1=O
O=C1C=CC(=O)O1
CCCCCCCCCCCCCCCC[N+](C)(C)CC
CCCCC(CC)COC(=O)c1ccccc1 (stereo not given)
CCOc1ccc(N)c([N+](=O)[O-])c1
CC(C)=CCCC(C)C=O (stereo not given)
NC(=O)OCC(COC(N)=O)c1ccccc1
Nc1nc2ccccc2[nH]1
NC(CO)(CO)CO
O=C(O)CCCCCCCCCC(=O)O
O=Cc1ccc(CO)o1
CCOC(F)(F)C(F)(F)C(F)(F)C(F)(F)F
CCCC(C)CCC(C)=O (stereo not given)
CC(=O)c1ccc[nH]1
C=C(C)[C@@H]1CCC2=CCC[C@@H](C)[C@]2(C)C1
O=[N+]([O-])C1(Br)COCOC1
CCCCCCOc1cc(C)c(O)c(C)c1C
COC(=O)c1ccccc1OC
CCOC(=O)[C@H](C)O
COC(=O)/C=C/C(C)=C\C=C\C(C)=C\C=C\C=C(C)\C=C\C=C(C)\C=C\C(=O)O
CCCCCCC1(C)CCC(=O)O1 (stereo not given)
C=C(C)C(=O)OCCOc1ccccc1
CC(=O)OCC(C)OC(C)=O (stereo not given)
NC(=O)C1CO1 (stereo not given)
C[Si](C)(CCCN)O[Si](C)(C)CCCN
CCOC(=O)CC
CCCCC(CC)COCC1CO1 (stereo not given)
Cc1cc(C)c(C)c(O)c1

From PubChem BioAssay (EPA / NIEHS)
